Inconclusive results are not listed. Activity calls are given as the source filed them. Calls follow the shape of the dose curve; as a rule, active = well fitted curve in the direction sought with a large enough effect in the repeat runs; inconclusive = weak or mixed curves; inactive = no such curve, though single readings can be large; an effect the other way counts as inactive or inconclusive.
Legend:
[1] = A CellTox Green Cytotoxicity Assay to monitor cytotoxicity in HepG2 cells - 0 hour (AID 1224882); also: nearly all actives have a fitted effect of over 35% in size
In short: (§1)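 Continuous culture of HepG2 cells with a membrane-impermeant DNA dye; rising fluorescence marks dead cells. Compound exposure lasted up to 40 h at 37 C, with reads every 8 h from 0 h.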

[2] = A CellTox Green Cytotoxicity Assay to monitor cytotoxicity in HepG2 cells - 32 hour (AID 1224883); also: nearly all actives have a fitted effect of over 50% in size
In short: as §1

[3] = A CellTox Green Cytotoxicity Assay to monitor cytotoxicity in HEK293 cells - 8 hour (AID 1224884); also: nearly all actives have a fitted effect of over 35% in size
In short: (§2)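 Each value comes from one timepoint of a single continuous run in which HEK293 cells with CellTox Green were exposed to compound for up to 40 h at 37 C, dye fluorescence rising with cell death.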

[4] = qHTS RealTime-Glo MT Cell Viability Assay in HepG2 cells - 16 hour (AID 1224885); also: nearly all actives have a fitted effect of over 50% in size
In short: (§3)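 Real-time, nonlytic viability: 600 HepG2 cells/well mixed with NanoLuc enzyme plus prosubstrate; 5 h settle, compound (DMSO) added by pintool; luminescence monitored over 40 h at 37 C.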

[5] = qHTS RealTime-Glo MT Cell Viability Assay in HEK293 cells - 24 hour (AID 1224886); also: top concentration of the series differs between compounds; nearly all actives have a fitted effect of over 50% in size
In short: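 Cells + reagent dispensed (600 cells/well, HEK293) → 5 h at 37 C/5% CO2 → 23 nL compound in DMSO pinned → 40 h at 37 C → luminescence read at 0, 8, 16, 24, 32, 40 h.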

[6] = qHTS RealTime-Glo MT Cell Viability Assay in HEK293 cells - 8 hour (AID 1224887); also: top concentration of the series differs between compounds; nearly all actives have a fitted effect of over 50% in size
In short: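 qHTS format; HEK293 cells with NanoLuc/prosubstrate reagent, 37 C/5% CO2 for 5 h pre-dosing; compounds 23 nL in DMSO; luminescence at each time point reflects viable cells.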

[7] = A CellTox Green Cytotoxicity Assay to monitor cytotoxicity in HEK293 cells - 16 hour (AID 1224888); also: nearly all actives have a fitted effect of over 35% in size
In short: as §2

[8] = qHTS RealTime-Glo MT Cell Viability Assay in HepG2 cells - 0 hour (AID 1224889); also: nearly all actives have a fitted effect of over 50% in size
In short: as §3

[9] = A CellTox Green Cytotoxicity Assay to monitor cytotoxicity in HepG2 cells - 8 hour (AID 1224890); also: nearly all actives have a fitted effect of over 45% in size
In short: as §1

[10] = qHTS assay to identify small molecule antagonists of the estrogen receptor alpha (ER-alpha) signaling pathway using the BG1 cell line in the presence of 0.1 nM 17-beta-estradiol - cell viability counter screen (AID 1259241); also: nearly all actives have a fitted effect of over 40% in size
In short: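 CellTiter-Fluor read (30 min, 37C) on ER-alpha/ERE-luc VM7Luc4E2 cells; 22 hr compound treatment; agonist 0.1 nM E2 final; same-well multiplex.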
% is scaled to controls: 0 for no effect and ±100 for the full control effect.

Cc1cnc[nH]1
inactive: outcome [1] | Potency [2] | Potency [3] | Potency [4] | Potency [5] | Potency [6] | Potency [7] | Potency [8] | Potency [9] | outcome [10]

C=CC1CC=CCC1 (stereo unspecified)
inactive: outcome [1] | Potency [2] | Potency [3] | Potency [4] | Potency [5] | Potency [6] | Potency [7] | Potency [8] | Potency [9] | outcome [10]

Nc1cc2c3c(c1)C(c1ccccc1)=N[C@@H](NC(=O)c1cccnc1)C(=O)N3CC2
inactive: outcome [1] | Potency [2] | Potency [3] | Potency [4] | Potency [5] | Potency [6] | Potency [7] | Potency [8] | Potency [9]

CCCSC(=O)N(CCC)CCC
inactive: outcome [1] | Potency [2] | Potency [3] | Potency [4] | Potency [5] | Potency [6] | Potency [7] | Potency [8] | Potency [9] | outcome [10]

O=c1oc2ccccc2c(O)c1C1CCCc2ccccc21 (stereo unspecified)
inactive: outcome [1] | Potency [2] | Potency [3] | Potency [4] | Potency [5] | Potency [6] | Potency [7] | Potency [8] | Potency [9] | outcome [10]

O=C1c2ccccc2C(=O)c2ccccc21
inactive: cytotoxicity [1] 5.37% [at 15.8 µM] | cytotoxicity increase [2] 7.1% [at 15.8 µM] | cytotoxicity increase [3] 6.23% [at 15.8 µM] | activity change, negative = cytotoxic [4] 1.58% [at 15.8 µM] | activity change, negative = cytotoxicity [5] 20.7% [at 15.8 µM] | activity change, negative = cytotoxicity [6] 16.6% [at 15.8 µM] | activity change [7] 5.38% [at 15.8 µM, stronger effect = higher value] | activity change, negative = cytotoxicity [8] 6.06% [at 15.8 µM] | cytotoxicity increase [9] 19.4% [at 15.8 µM] | activity change, negative = cytotoxicity [10] 0.424% [at 19 µM]

O=C(O)C(Br)CBr (stereo unspecified)
inactive: outcome [1] | Potency [2] | Potency [3] | Potency [4] | Potency [5] | Potency [6] | Potency [7] | Potency [8] | Potency [9] | outcome [10]

NC(=S)C(N)=S
inactive: outcome [1] | Potency [2] | Potency [3] | Potency [4] | Potency [5] | Potency [6] | Potency [7] | Potency [8] | Potency [9]

CCCSP(=O)(OCC)Oc1ccc(Br)cc1Cl (stereo unspecified)
inactive: outcome [1] | Potency [2] | Potency [3] | Potency [4] | Potency [5] | Potency [6] | Potency [7] | Potency [8] | Potency [9]

COc1cc(OC)nc(NC(=O)NS(=O)(=O)c2ncccc2C(=O)N(C)C)n1
inactive: outcome [1] | Potency [2] | Potency [3] | Potency [4] | Potency [5] | Potency [6] | Potency [7] | Potency [8] | Potency [9] | outcome [10]

CCCCCCBr
inactive: outcome [1] | Potency [2] | Potency [3] | Potency [4] | Potency [5] | Potency [6] | Potency [7] | Potency [8] | Potency [9]

Cc1nc(N)nc(N)n1
inactive: outcome [1] | Potency [2] | Potency [3] | Potency [4] | Potency [5] | Potency [6] | Potency [7] | Potency [8] | Potency [9] | outcome [10]

C[N+](C)=CCl
inactive: outcome [1] | Potency [2] | Potency [3] | Potency [4] | Potency [5] | Potency [6] | Potency [7] | Potency [8] | Potency [9] | outcome [10]

Cc1ncsc1CCCl
inactive: outcome [1] | Potency [2] | Potency [3] | Potency [4] | Potency [5] | Potency [6] | Potency [7] | Potency [8] | Potency [9] | outcome [10]

N#CC(Cl)(Cl)Cl
inactive: outcome [1] | Potency [2] | Potency [3] | Potency [4] | Potency [5] | Potency [6] | Potency [7] | Potency [8] | Potency [9] | outcome [10]

CC1CN1P(=O)(N1CC1C)N1CC1C (stereo unspecified)
inactive: outcome [1] | Potency [2] | Potency [3] | Potency [4] | Potency [5] | Potency [6] | Potency [7] | Potency [8] | Potency [9] | outcome [10]

O=NN1CCCCC1
inactive: outcome [1] | Potency [2] | Potency [3] | Potency [4] | Potency [5] | Potency [6] | Potency [7] | Potency [8] | Potency [9] | outcome [10]

Fc1cc(Br)ccc1CBr
inactive: outcome [1] | Potency [2] | Potency [3] | Potency [4] | Potency [5] | Potency [6] | Potency [7] | Potency [8] | Potency [9] | outcome [10]

O=[N+]([O-])c1cccc2cccnc12
inactive: outcome [1] | Potency [2] | Potency [3] | Potency [4] | Potency [5] | Potency [6] | Potency [7] | Potency [8] | Potency [9] | outcome [10]

CCOP(=S)(Oc1cnc(C(C)(C)C)nc1)OC(C)C (stereo unspecified)
inactive: outcome [1] | Potency [2] | Potency [3] | Potency [4] | Potency [5] | Potency [6] | Potency [7] | Potency [8] | Potency [9] | outcome [10]

C1CCC(C2CCCCC2)CC1
inactive: outcome [1] | Potency [2] | Potency [3] | Potency [4] | Potency [5] | Potency [6] | Potency [7] | Potency [8] | Potency [9] | outcome [10]

CC(C=O)Cc1ccc2c(c1)OCO2 (stereo unspecified)
inactive: outcome [1] | Potency [2] | Potency [3] | Potency [4] | Potency [5] | Potency [6] | Potency [7] | Potency [8] | Potency [9] | outcome [10]

C(CCOCC1CO1)COCC1CO1 (stereo unspecified)
inactive: outcome [1] | Potency [2] | Potency [3] | Potency [4] | Potency [5] | Potency [6] | Potency [7] | Potency [8] | Potency [9] | outcome [10]

CSc1ccc(C(=O)C(C)(C)N2CCOCC2)cc1
inactive: outcome [1] | Potency [2] | Potency [3] | Potency [4] | Potency [5] | Potency [6] | Potency [7] | Potency [8] | Potency [9] | outcome [10]

CCC1(c2ccccc2)C(=O)N=C(O)NC1=O (stereo unspecified)
inactive: outcome [1] | Potency [2] | Potency [3] | Potency [4] | Potency [5] | Potency [6] | Potency [7] | Potency [8] | Potency [9] | outcome [10]

Reference: PubChem BioAssay (Tox21)
